# Test results from PubChem BioAssay (EPA / NIEHS).
# Values joined by “and” are separate entries in the source; they are usually repeats but may differ in a detail not shown here. Equal entries are not always repeated. Some structures have more than one record in an assay (separate samples or runs), and their calls can disagree. Active and inactive are the calls of the source. The calls were made as follows: active = hit-call score of the fitted dose curve at least 0.9, where 1 is the maximum; inactive = score below 0.9.
# Assays:
# [1] = read-out: Interleukin-8 (IL8), CXCL8 (gene 3576); experiment: BSK_BE3C_IL8: BioMAP Diversity Plus: BE3C Assay for Interleukin-8 (IL8) Biomarker Activity (AID 2284280); conditions: primary human bronchial epithelial cells
# How it was run: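 Measured at 24 h after treatment, IL-8 from human primary bronchial epithelial cells is determined by ELISA, and the response is modelled as increasing relative to DMSO negative control.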
# [2] = read-out: Epidermal growth factor receptor (EGFR), EGFR (gene 1956); experiment: BSK_BE3C_EGFR: BioMAP Diversity Plus: BE3C Assay for Epidermal growth factor receptor (EGFR) Biomarker Activity (AID 2284281); conditions: primary human bronchial epithelial cells
# How it was run: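 Measured 24 h after dosing in primary human bronchial epithelial cultures, EGFR was read by ELISA; gain of signal over DMSO control defined activity.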
# KRT18 (gene 3875) = experiment: BSK_BE3C_Keratin818: BioMAP Diversity Plus: BE3C Assay for Keratin 818 Biomarker Activity (AID 2284282); conditions: primary human bronchial epithelial cells
# How it was run: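 ELISA readout of Keratin 8/18 in human primary bronchial epithelial cultures after 24 h chemical exposure, DMSO baseline. Parallel SRB staining (0.1%, TCA-fixed, 560 nm) served as cytotoxicity check.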
# [3] = read-out: Matrix Metallopeptidase 9 (MMP9), MMP9 (gene 4318); experiment: BSK_BE3C_MMP9: BioMAP Diversity Plus: BE3C Assay for Matrix Metallopeptidase 9 (MMP9) Biomarker Activity (AID 2284283); conditions: primary human bronchial epithelial cells
# How it was run: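 BE3C, human bronchial epithelial primary cells; 24 h post-dose; MMP-9 by ELISA; positive fit vs DMSO; SRB (0.1%, TCA-fixed, 560 nm) parallel cytotox.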
# [4] = read-out: Plasminogen activator inhibitor-1 (PAI1), SERPINE1 (gene 5054); experiment: BSK_CASM3C_PAI1: BioMAP Diversity Plus: CASM3C Assay for Plasminogen activator inhibitor-1 (PAI1) Biomarker Activity (AID 2284284); conditions: primary human coronary artery smooth muscle cells;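 also: PAI-1 protein level measured by ELISA 24 h after dosing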
# [5] = read-out: Monocyte Chemoattractant Protein-1 (MCP1), CCL2 (gene 6347); experiment: BSK_hDFCGF_MCP1: BioMAP Diversity Plus: hDFCGF Assay for Monocyte Chemoattractant Protein-1 (MCP1) Biomarker Activity (AID 2284285); conditions: primary human foreskin fibroblasts
# Method: BSK_hDFCGF is a cell-based, multiplexed-readout assay that uses foreskin fibroblast, a human skin primary cell, with measurements taken at 24 hours after chemical dosing in a 96-well plate.BSK_hDFCGF_MCP1 is an assay component measured in the BSK_hDFCGF assay. It measures MCP-1 antibody related to regulation of gene expression using ELISA technology.Data from the assay component BSK_hDFCGF_MCP1 was analyzed at the endpoint, BSK_hDFCGF_MCP1, in the positive analysis fitting direction relative to DMSO as the negative control and baseline of activity. Using a type of binding reporter, gain or loss-of-signal activity can be used to understand protein changes. To generalize the intended target to other relatable targets, this assay endpoint is annotated to the 'cytokine' intended target family, where the subfamily is 'chemotactic factor'.
# The levels of cell surface (or secreted, indicated by the prefix "s") biomarker endpoints were measured by ELISA. Overt cytotoxicity to cells in confluent adherent cultures (all systems other than the BT system) was assessed by measuring total protein levels using sulforhodamine B (SRB) staining in parallel cultures at the time of biomarker measurements, indicated as SRB endpoints. For proliferation assays for adherent cell types, individual cell types are cultured at sub-confluence and relative cell numbers quantified by SRB staining at time points optimized for each system (48 h: 3C and CASM3C systems; 72 h: BT and HDF3CGF systems; 96 h: SAg system). SRB was performed by staining cells with 0.1% SRB after fixation with 10% TCA and reading wells at 560 nm.Viability and proliferation of PBMC (T cells) was quantified by Alamar Blue reduction for the SAg and BT systems. For PBMC viability (referred to as PBMC Cytotoxicity within the assay endpoint names), cells were plated (75,000/well in a 96-well plate) and then chemical samples added for 1 h before addition of activators, SEB and TSST-1 (20 ng/mL final concentration each). Cells were incubated for 90 h. Then, Alamar Blue (20 uL/well) (Invitrogen, Cat DAL1100) was added for 6 h, and the plates were read with a fluorescence microplate reader at 546/580 nm (excitation/emission). For PBMC proliferation, cells were plated and activated as above but incubated for only 16 h prior to addition of Alamar Blue. Plates were read after 6 h.
# [6] = read-out: Intercellular Adhesion Molecule 1 (ICAM1), ICAM1 (gene 3383); experiment: BSK_hDFCGF_ICAM1: BioMAP Diversity Plus: hDFCGF Assay for Intercellular Adhesion Molecule 1 (ICAM1) Biomarker Activity (AID 2284287); conditions: primary human foreskin fibroblasts
# How it was run: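 ICAM-1 ELISA readout 24 h after dosing, DMSO as baseline, in human dermal foreskin fibroblast cultures. Cytotoxicity checked in parallel wells by SRB staining (0.1% SRB, 10% TCA fixation, 560 nm).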
# [7] = read-out: TIMP metallopeptidase inhibitor 2 (TIMP2), TIMP2 (gene 7077); experiment: BSK_hDFCGF_TIMP2: BioMAP Diversity Plus: hDFCGF Assay for TIMP metallopeptidase inhibitor 2 (TIMP2) Biomarker Activity (AID 2284289); conditions: primary human foreskin fibroblasts
# How it was run: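 Primary human foreskin fibroblasts in the hDFCGF system, dosed for 24 h; TIMP-2 level measured by ELISA, fitted in the positive direction against DMSO; cytotoxicity checked in parallel by sulforhodamine B total protein staining.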
# [8] = read-out: Thrombomodulin, THBD (gene 7056); experiment: BSK_LPS_Thrombomodulin: BioMAP Diversity Plus: LPS Assay for Thrombomodulin Biomarker Activity (AID 2284296); conditions: primary human HUVEC with PBMC
# How it was run: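 Thrombomodulin on the surface of LPS-activated endothelial/PBMC co-cultures was quantified by ELISA at 24 hours post-dosing, with DMSO as baseline. Parallel SRB total-protein staining flagged overt cytotoxicity.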
# [9] = IUF_NPC2c_oligodendrocyte_migration_120hr: Leibniz Research Institute for Environmental Medicine (IUF) 120-hour Neural Progenitor Cell Migration Assay for Oligodendrocyte Migration (NPC2c) (AID 2284297)
# How it was run: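 Read-out is the mean distance of O4-positive oligodendrocytes from the sphere core edge at 120 h, normalized to radial glia migration and fitted in the gain direction against DMSO. Spheres of primary human neural progenitors differentiated on laminin under continuous compound exposure.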
structure (smiles),measurement,setting,value
O=C(Nc1ccc2c(O)c(N=Nc3ccc(N=Nc4ccc(S(=O)(=O)O)cc4)cc3)c(S(=O)(=O)O)cc2c1)c1ccccc1,outcome,[1],inactive
same,outcome,[2],inactive
same,outcome,KRT18 (gene 3875),inactive
same,outcome,[3],inactive
same,outcome,[4],inactive
same,outcome,[5],inactive
same,outcome,[6],inactive
same,outcome,[7],inactive
same,outcome,[8],inactive
COCCc1ccc(OCC(O)CNC(C)C)cc1 (stereo unspecified),outcome,[9],inactive
CCCCCCC(CO)CCCC (stereo unspecified),outcome,[1],inactive
same,outcome,[2],inactive
same,outcome,KRT18 (gene 3875),inactive
same,outcome,[3],inactive
same,outcome,[4],inactive
same,AC50,[5],30.9 µM (active) and 35 µM (active)
same,AC50,[6],35.6 µM (active) and 34.7 µM (active)
same,AC50,[7],30.6 µM (active) and 37.3 µM (active)
same,outcome,[8],inactive
Oc1c(Cl)cc(Cl)c(Cl)c1Cc1c(O)c(Cl)cc(Cl)c1Cl,AC50,[9],0.124 µM (active)
O=CN1CCOCC1,outcome,[1],inactive
same,outcome,[2],inactive
same,outcome,KRT18 (gene 3875),inactive
same,outcome,[3],inactive
same,outcome,[4],inactive
same,outcome,[5],inactive
same,outcome,[6],inactive
same,outcome,[7],inactive
same,outcome,[8],inactive
CC1(C)CCC[C@]2(C)[C@H]3CCO[C@]3(C)CC[C@@H]12,AC50,[1],27 µM (active)
same,outcome,[1],inactive
same,AC50,[2],33.1 µM (active)
same,outcome,[2],inactive
same,AC50,KRT18 (gene 3875),30.8 µM (active)
same,outcome,KRT18 (gene 3875),inactive
same,AC50,[3],31.6 µM (active)
same,outcome,[3],inactive
same,outcome,[4],inactive
same,AC50,[5],30.6 µM (active) and 30.5 µM (active)
same,AC50,[6],37.5 µM (active) and 37.8 µM (active)
same,AC50,[7],36.4 µM (active) and 37.9 µM (active)
same,outcome,[8],inactive
CC(CN=Cc1ccccc1O)N=Cc1ccccc1O (stereo unspecified),outcome,[1],inactive
same,outcome,[2],inactive
same,outcome,KRT18 (gene 3875),inactive
same,outcome,[3],inactive
same,outcome,[4],inactive
same,outcome,[5],inactive
same,outcome,[6],inactive
same,outcome,[7],inactive
same,outcome,[8],inactive
C=CC(C)(O)CCC=C(C)C (stereo unspecified),outcome,[1],inactive
same,outcome,[2],inactive
same,outcome,KRT18 (gene 3875),inactive
same,outcome,[3],inactive
same,outcome,[4],inactive
same,outcome,[5],inactive
same,outcome,[6],inactive
same,outcome,[7],inactive
same,outcome,[8],inactive
COCCOCCOCCO,outcome,[9],inactive
CN(C)CCOC(C)(c1ccccc1)c1ccccn1 (stereo unspecified),outcome,[9],inactive
CCOC(=O)C(C#N)=C(c1ccccc1)c1ccccc1,outcome,[1],inactive
same,outcome,[2],inactive
same,outcome,KRT18 (gene 3875),inactive
same,outcome,[3],inactive
same,outcome,[4],inactive
same,outcome,[5],inactive
same,outcome,[6],inactive
same,outcome,[7],inactive
same,outcome,[8],inactive
